WRN inhibitor: WRN helicase (human) inhibition; Q14191; WRN helicase unwinding, fluorescent forked duplex, kinetic; Potency, µM (titrated, usually from 114 µM), hits mostly inhibitors; 360,000 tested, 0.46% active; AID 651768; also: nearly all actives have a fitted effect of over 55% in size
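WRN at 20 nM final was preincubated with compound for 15 min at room temperature; reaction started with 100 nM forked duplex oligonucleotide carrying fluorophore and quencher plus 2 mM ATP (final). Unwinding followed kinetically by red fluorescence (ex 525/em 598 nm).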
Pol iota inh: inhibitors of human DNA polymerase iota; Q9UNA4; Pol iota fluorescent replication assay, 10 min; Potency, µM (series often up to 115 µM), most hits filed as inhibitors; 390,000 tested, 1% active
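Fluorescent replication assay read twice, at 0 min and 10 min after adding 50 nM (final) substrate. Enzyme (10 nM) and compounds were first incubated 15 min at room temperature; enzyme-free buffer wells were negative controls.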
Pol kappa inh: DNA polymerase kappa (human) inhibition. AID 588579. Potency, µM (titrated, usually from 107 µM), most hits filed as inhibitors. purified Pol kappa, fluorescent DNA synthesis assay, 10 min. 400,000 tested, 0.53% active. Q9UBT6
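Fluorescent qHTS in 1536-well format: enzyme (10 nM) and compound sat 15 min at room temperature before 50 nM substrate (final) was added. Signal taken at 0 and 10 min; no-enzyme buffer wells were negative controls.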
PI5P4K alpha inh: inhibitors of human PI5P4K alpha | PI5P4Kalpha enzyme, ADP-Glo luminescence, 60 min; hits give low values | 330,000 tested, 1.2% active | AID 652105 | max response, %; active = max response of -50% or lower; inconclusive = between -30% and -50%; inactive = -30% or higher; also: value at the top dose of about 77 µM
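Human PI5P4Kalpha with substrate in 0.038 M HEPES pH 7.4, 0.28 mM EGTA, 0.1% CHAPS, 5% DMSO; reaction started with 5 microM ATP (final), 60 min at room temperature. ADP formed read by ADP-Glo luminescence.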
POLB inh: inhibitors of human DNA polymerase beta; Pol beta primer extension/strand displacement, fluorescence kinetic; Potency, µM (top dose mostly 114 µM), actives largely listed as inhibitors; P06746; 340,000 tested, 1.3% active
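Pol beta (10 nM) was preincubated with compound for 15 min at room temperature. The reaction was then started with 50 nM substrate and read immediately and after a further 10 min at room temperature.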
Pol eta inh: DNA polymerase eta (human) inhibition. AID 588591. Potency, µM (titrated, usually from 114 µM), hits mostly inhibitors. recombinant Pol eta, fluorescent DNA replication assay. 390,000 tested, 1.2% active
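Pol eta (10 nM) was preincubated with compounds for 15 min at room temperature, after which fluorescent replication substrate (50 nM final) was added to start the reaction. Fluorescence was read kinetically at 0 and 10 min.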
TbPGK inh: blocks T. brucei phosphoglycerate kinase | shares compounds with Pol kappa inh | TbPGK coupled GAPDH assay, Kinase-Glo luminescence | Potency, µM (titrated, usually from 57.5 µM), most hits filed as inhibitors | 500 tested, 79% active; also: nearly all actives have a fitted effect of over 65% in size
POLI cherry-pick: Confirm cherry-picked inhibitors of human polymerase iota. AID 720496. 1,500 tested, 77% active. shares compounds with Pol kappa inh. Pol iota primer extension, TAMRA/BHQ fluorescence. Potency, µM, hits mostly inhibitors
A number is an active result; n = inactive; u = inconclusive; x = not tested or not shown; [ ] = another dose, or the depositor's remark. The list is not random: actives were taken first. Their share in the collection is about 2.8%. Unless noted, calls follow the shape of the dose curve; as a rule, active = well fitted curve in the direction sought with a large enough effect; inconclusive = small, poorly fitted or top-dose-only effect, or another doubt; inactive = no such curve, though single readings can be large; an effect the other way counts as inactive or inconclusive.

SMILES	WRN inhibitor	Pol iota inh	Pol kappa inh	PI5P4K alpha inh	POLB inh	Pol eta inh	others
CC(=O)Nc1ccc2c(c1)-c1ccc(F)cc1C2	n	n	n	n	x	n
CC(C)(C)NC(=O)c1ccc2c(c1)C(=O)N(Cc1ccco1)C2=O	n	n	n	n	n	n
C/C(=N/OC(=O)c1ccc(C)cc1)c1cccs1	n	n	n	n	n	n	TbPGK inh=10.3µM
CCOc1ccccc1CNS(=O)(=O)c1ccc2[nH]c(=O)ccc2c1	x	n	n	x	n	n
COc1ccc(N/C=C2\CCc3ccccc3C2=O)cc1	n	n	n	u	n	n	TbPGK inh=16.3µM
Cc1ccccc1NS(=O)(=O)c1ccc(Br)s1	x	n	n	x	n	n
O=C(NNc1ncnc2c1cnn2-c1ccccc1)c1cccc(Cl)c1	x	n	n	x	n	n
O=C(O)Cc1cccc(=O)c(O)c1C(=O)O	u	22µM	u	n	x	4µM	TbPGK inh=5.2µM
O=C(O)c1cc(N2C(=O)C=CC2=O)cc(N2C(=O)C=CC2=O)c1	8.91µM	1.12µM	2.24µM	-77.7	x	2.24µM	TbPGK inh=u
COc1ccccc1/C=C/c1nc2ccccc2n1C(C)C	x	u	n	x	n	n
COCCCNC(=O)c1ccc(Cn2c(=O)c3ccccc3n(CC(=O)Nc3ccc(C)cc3C)c2=O)cc1	x	u	n	x	n	n
COc1ccc(N(CCCN2C(=O)c3cccc4cccc(c34)C2=O)C(=O)c2ccncc2)cc1	n	n	n	n	n	n
Cc1cc(C)c(NC(=O)c2sc3nc(C)cc(C)c3c2N)c(C)c1	x	n	n	x	n	n
Cc1cccc(-c2c3c(=O)n(C)c(=O)n(C)c3c3cnc4ccccc4n23)c1	x	n	n	x	n	n
CCOc1ccc(C(=O)O/N=C(\N)c2ccccn2)cc1	n	n	n	-78.7	n	n	TbPGK inh=9.19µM
Cc1nc(-c2ccc(C(=O)N3CCCC3)cc2)cs1	n	n	n	u	n	n	TbPGK inh=18.3µM
Cc1nc(Nc2nc3ccccc3o2)nc2c1CCC2	n	n	n	n	n	n
Nc1ccc2cc3[nH]c4cc(N)ccc4c3nc2c1	25.1µM	8.91µM	15.8µM	-58.9	x	4.47µM	POLI cherry-pick=18.9
Cn1c(C(=O)NC2CCCCC2)cc2sccc21	n	n	n	x	n	n	TbPGK inh=u
CN(C)C(=O)CCc1nc2sc3c(c2c(=O)[nH]1)CCCC3	n	n	n	n	n	n
Cc1ccc(CNC(=O)C2CCCN(c3nnc(-n4c(C)ccc4C)s3)C2)cc1 (stereo not given)	x	n	n	x	n	x
CCOc1ccc(C=NNc2ccc(S(=O)(=O)Nc3ccccc3C(=O)O)cc2[N+](=O)[O-])cc1OC	u	u	u	-74	x	u	TbPGK inh=8.2µM
Cc1ccc(/C=C/c2onc(C)c2S(=O)(=O)N2CCC(C(=O)NCc3ccc(C)o3)CC2)cc1	x	n	n	x	n	n
O=C(Oc1ccc(F)cc1)c1nc(SCc2ccc(F)cc2)ncc1Cl	x	n	n	x	n	n
COc1ccc(C(=O)O/N=C(\C)c2ccccc2)cc1	n	n	n	u	n	n	TbPGK inh=8.19µM
Cc1ccc2nc3sc(C(=O)Nc4ccncc4)cc3cc2c1	x	x	x	x	x	x	POLI cherry-pick=u
CCOc1ccc(/C=C2/SC(=S)N(CCC(=O)Nc3ccc(C(=O)O)cc3)C2=O)cc1	n[11.6 µM]	u	n	n	n	8.91µM	POLI cherry-pick=21.2
O=C(Cc1ccc(NC(=O)N2CCCCc3ccccc32)cc1)Nc1ccccc1Br	x	n	n	x	n	n
CC(=O)N1CCN(C(=O)CCc2nc3sc4c(c3c(=O)[nH]2)CCCC4)CC1	n	n	n	n	n	n
CCCN(CCC)CCCNC(=O)C1CCC(CNS(=O)(=O)c2ccc(NC(C)=O)cc2)CC1 (stereo not given)	x	n	n	x	n	n

Compound activity from PubChem.
